Source: PubChem
This is a sample that favours compounds with a hit; in the whole collection about 8% have one here.
SW480 rerep: DNA re-replication induction in SW480 cells; 340,000 tested, 1.8% active; Potency, µM (top dose mostly 46.1 µM), inactives show top-dose re-replication activation, hits mostly activators; AID 624297; SW480 DNA re-replication, Hoechst DNA content imaging, 48 h; further: % of control where 0% means no effect; nearly all actives have a fitted effect of over 55% in size
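Readout is total intensity of Hoechst-stained nuclei, excited at 405 nm and collected at 500-530 nm. Compound treatment lasted 48 hr at 37 C in 5% CO2 before staining.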
KB-3-1 cytotox: KB-3-1 parental cell cytotoxicity. KB-3-1 viability, CellTiter-Glo ATP luminescence, 72 h. Potency, µM (titrated, usually from 46.1 µM), most hits filed as cytotoxic. 400,000 tested, 1.4% active; further: on the % scale 0 is the no-effect control and ±100 the full control effect; nearly all actives have a fitted effect of over 60% in size
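72 h, 37 °C compound treatment of KB-3-1 parental cells; CellTiter-Glo added, 10 min, luminescence read. Data corrected against DMSO-only plates and normalized before curve fitting.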
HT1080 IDH1KD tx: HT-1080 IDH1 knockdown cell toxicity (counter line). Potency, µM (doses to about 46.1 µM), without a hit: at the highest dose activity, negative = toxicity, usual class: cytotoxic. HT-1080 IDH1 knockdown viability, ATP luminescence, 48 h. AID 686971. 360,000 tested, 2% active;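 further: 0% = DMSO wells and -100% = cell-free medium wells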
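In this qHTS, HT-1080 cells depleted of IDH1 are exposed for 48 h at 37 °C to compound titrations. Toxicity is scored from CellTiter-Glo luminescence, with DMSO as full viability and medium alone as none.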
MCF10A rereplic: induces DNA re-replication in MCF 10a normal breast cells; MCF 10A DNA re-replication, Hoechst nuclear intensity, 48 h; Potency, µM (titrated, usually from 46.1 µM), for inactives: at the highest dose activity, positive = re-replication, most hits filed as activators; 350,000 tested, 2.9% active; AID 624296; further: % of control where 0% means no effect; nearly all actives have a fitted effect of over 50% in size
HT1080-NT tox: kills 2HG-producing HT-1080-NT fibrosarcoma cells. Potency, µM (top dose mostly 46.1 µM), inactives show at the highest dose activity, negative = less viability, most hits filed as cytotoxic. AID 686970. HT-1080-NT fibrosarcoma viability, CellTiter-Glo ATP luminescence, 48 h. 360,000 tested, 1.6% active;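 further: NT is the 2HG producing partner of a matched IDH1 knockdown line; 0% = DMSO-treated cells and -100% = media-only wells without cells; nearly all actives have a fitted effect of over 55% in size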
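Read-out is CellTiter-Glo luminescence after 10 minutes at room temperature, following 48 hours' compound treatment of HT-1080-NT cells (750 cells/well, RPMI, 5% FBS, 37 degrees C).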
KB-V1 cytotox: kills drug-selected multidrug resistant KB-V1 cells; KB-V1 MDR cells viability, CellTiter-Glo, 72 h; Potency, µM (highest dose often 46.1 µM), actives largely listed as cytotoxic; 400,000 tested, 3.4% active; AID 1347076; further: on the % scale 0 is the no-effect control and ±100 the full control effect; nearly all actives have a fitted effect of over 60% in size
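Readout: CellTiter-Glo luminescence, 10 min after addition. Cells: KB-V1 MDR subline, 72 h at 37 degrees C with compound. Analysis: corrected, normalized data fitted to concentration-effect curves.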
An asterisk follows results filed as active; i = inactive; ? = inconclusive; · = not tested or not shown; [ ] = dose if it differs, or a comment. The call rests on the fitted dose curve; in most records, active means well fitted curve in the direction sought with a large enough effect; inconclusive means small, poorly fitted or top-dose-only effect, or another doubt; inactive means no such curve, though single readings can be large; an effect the other way counts as inactive or inconclusive. Potency means the concentration at half of the fitted maximal effect.

SMILES | SW480 rerep | KB-3-1 cytotox | HT1080 IDH1KD tx | MCF10A rereplic | HT1080-NT tox | KB-V1 cytotox
Cc1cccc2nc(Cn3c(=O)n(-c4ccc(Cl)cc4)c(=O)c4c5c(sc43)CCC5)cc(=O)n12 | · | i | · | · | · | ?
C=Cc1cc2c(cc1O)CCC1C2CCC2(C)C(O)CCC12 (centres undefined) | ? | 18µM* | ? | 10µM* | ? | ?
CC1CCN(Cc2cc(=O)oc3cc(O)c(Cl)cc23)CC1 | ? | i | 2% | 15µM* | -1% | i
COc1ccc(OC)c(COC(=O)c2cc([N+](=O)[O-])ccc2N2CCOCC2)c1 | ? | 5.2µM* | ? | ? | ? | ?
CCCn1nnc(NC(=O)C(c2ccccc2)c2ccccc2)n1 | 1% | i | 5% | -1% | 2% | 18µM*
COc1ccc(/C=C/C(=O)N(C)C2(C)CCS(=O)(=O)C2)cc1 (centres undefined) | 23µM* | i | 4% | 3% | 14% | i
COc1ccc(-c2cc(C)no2)cc1S(=O)(=O)NCc1cccc(C)c1 | ? | ? | ? | ? | 18µM* | ?
Cc1ccc(CN2CC(C(=O)Nc3ccc(C)c(S(=O)(=O)N4CCCCC4)c3)CC2=O)cc1 (centres undefined) | 1% | 16µM* | -26% | ? | -4% | 21µM*
Cc1cccc(N2CCN(C(=S)NCCc3ccccc3)CC2)c1C | -20% | i | 14% | 37% | 11% | ?
CCOC(=O)c1c(C)c(C(=O)NCc2cccs2)c(C)n1CC | -8% | i | 5% | -2% | ? | 15µM*
CN(C)c1ccc(N=Nc2ccc(/C=C/c3ccnc4ccccc34)cc2)cc1 | · | i | · | · | · | i
O=[N+]([O-])c1ccc(N2CCN(Cc3ccccc3)CC2)c2c1no[n+]2[O-] | · | 2.1µM* | 15µM* | · | 23µM* | 6.5µM*
COCCCNC(=O)C1CCN(c2nc3ccc(C)cc3[nH]2)CC1 | · | i | · | · | · | i
O=c1[nH]c(=O)n(Cc2ccco2)c2c1C(C(F)(F)F)(C(F)(F)F)N=C(CCc1ccccc1)N2 | 24% | i | 10µM* | ? | ? | i
Cc1cccc(NC(=O)c2nc[nH]c2C(=O)N[C@@H](C)c2ccccc2)c1 | 0% | i | 15µM* | ? | ? | i
Cc1ccc(-c2noc(CCC(=O)NCCN3CCOCC3)n2)cc1 | -5% | i | 6% | 0% | 8% | i
CCOC(=O)Cn1c(=O)oc2cc(S(=O)(=O)Nc3cc(OC)cc(OC)c3)ccc21 | · | i | · | · | · | i
CCOC(=O)c1c(C)oc2nc(C)nc(NCCCN3CCN(c4cccc(C)c4)C(C)C3)c12 (centres undefined) | · | i | · | · | · | i
CC(C)CC(=O)Nc1nnc(S(=O)(=O)N(C)Cc2ccc(Cl)cc2)s1 | · | i | · | · | · | i
Cc1ccc2cc(/C=C/C(=O)c3ccco3)c(Cl)nc2c1 | ? | i | 12µM* | 8.2µM* | ? | ?
CCOc1ccc(NC(=S)Nc2cc(OC)c(Cl)cc2OC)cc1 | -27% | i | 6% | -58% | 10% | 16µM*
O=C(/C(=C/O)N=Nc1ccccc1)c1ccc(Cl)cc1 | 1% | i | 18µM* | ? | 16µM* | ?
COc1ccc(-n2c(C)cc(C(=O)CN3C(=O)C(=O)N(Cc4ccccc4)C3=O)c2C)cc1 | 8% | ? | ? | 5.8µM* | ? | ?
COc1ccc(C(C(=O)NC2CCCCC2)N(C(=O)Cc2c[nH]c3ccccc23)c2ccccc2C)cc1OC (centres undefined) | 29% | i | -21% | 10% | -18% | ?
CCc1ccc(-c2csc(NC(=O)C3CC(=O)N(c4ccc5c(c4)OCCO5)C3)n2)cc1 (centres undefined) | ? | ? | ? | 18µM* | ? | i
SMILES | SW480 rerep | KB-3-1 cytotox | HT1080 IDH1KD tx | MCF10A rereplic | HT1080-NT tox | KB-V1 cytotox
Cc1ccc(Sc2cc(C(=O)NCCCN(C)C)c3ccccc3n2)cc1 | ? | i | 18µM* | ? | ? | i
O=C(c1ccccc1)[C@@H]1[C@@H]2C(=O)N(c3ccc(F)cc3)C(=O)[C@@H]2C2CCCN21 (some centres undefined) | ? | ? | 23µM* | ? | ? | i
O=C(CCS(=O)(=O)c1ccc(Br)cc1)N1CCN(c2ccc(Cl)cc2)CC1 | 4% | i | 0% | 13% | 14% | 5.8µM*
CCC12CN3CC(CC)(CN(C1)C3c1cccc(OC)c1O)C2=O (centres undefined) | · | i | · | · | · | i
CN(C)CCN(C(=O)c1ccc2ccccc2c1)c1nc2ccc(Br)cc2s1 | -8% | i | 7% | 6% | -1% | i
O=C(Cc1ccc(Cl)cc1)NCC(c1cccs1)S(=O)(=O)c1ccc(F)cc1 (centres undefined) | · | i | · | · | · | i
O=S1(=O)N=C(Oc2ccc(Br)cc2)c2ccccc21 | · | i | · | · | · | i
O=C(Nc1ccccc1)C(Cl)C(=O)c1ccccc1 (centres undefined) | 0% | i | 11% | ? | 8% | i
Cc1ccc(CN2C(=O)N/C(=C\c3ccc(N4CCOCC4)cc3)C2=O)cc1 | 15µM* | i | 2% | 15% | 6% | i
Fc1ccc(Nc2nc(N3CCOCC3)nc(N3CCOCC3)n2)cc1Cl | 18µM* | i | 15% | -1% | 6% | i
CC(C)(C)OC(=O)N[C@@H](Cc1ccccc1)c1nnc(S(=O)(=O)Cc2cccc(F)c2)o1 | ? | 18µM* | 23µM* | ? | ? | 18µM*
O=C1CC(c2cccc(Cl)c2Cl)c2cc3c(cc2N1)OCCO3 (centres undefined) | · | ? | · | · | · | i
Cc1c(CCOC(=O)c2ccc(N3CCOCC3)c([N+](=O)[O-])c2)sc[n+]1CC#N | 27% | 21µM* | ? | 16µM* | 23µM* | ?
Cc1c(N/N=C(\C#N)C(=O)c2ccc(Cl)cc2)c(=O)n(-c2ccccc2)n1C | 9.2µM* | 3.3µM* | 2.6µM* | 2.9µM* | ? | i
Cc1nn(-c2ccc(F)cc2)c2sc(C(=O)N3CCCCCC3)cc12 | 5% | i | -27% | ? | -18% | i
O=C(c1nn2c(C(F)(F)F)cc(-c3ccco3)nc2c1Br)N1CCCc2ccccc21 | ? | ? | 10µM* | 9.2µM* | 23µM* | 23µM*
CCOc1ccc(NC(=O)Cn2cc(S(=O)(=O)NC)c(S(=O)(=O)NC)c2)cc1 | · | i | · | · | · | i
Cc1ccc(NC(=S)N/N=C2\CC(C)(C)Oc3ccc(O)cc32)cc1 | -176% | i | -5% | 21µM* | -22% | i
Cc1ccc(-n2cc(CNCCN3CCOC3=O)c(-c3ccc(F)cc3)n2)cc1 | -11% | i | -23% | 15% | -20% | ?
